High-throughput results from PubChem BioAssay.
BL2 CD40 inh = inhibitors of CD40-induced NF-kB signaling, primary screen, BL2 cells, luciferase reporter, single point. 83,000 tested, 0.94% active. AID 1053188, 2014. inhibition, % at 10 µM. CD40L-induced, 4 h;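 active = mean inhibition of at least 50% with a set share of replicates also reaching that level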;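 also: 0% = neutral control wells and 100% = IKK inhibitor VII at 50 µM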
An asterisk follows results filed as active; [ ] = dose if it differs, or a comment. Shown is part of a subset that was picked to be rich in hits.

SMILES | BL2 CD40 inh
CC1(C)C2CCC1(C)C(OCC[N+](C)(C)CC(=O)OC1CCCCC1)C2 (centres undefined) | 57*
O=C(c1ccc(Cl)c(Cl)c1)N1CCC(O)(CN2CCOCC2)CC1 | 6
O=S(=O)(c1ccc(F)cc1)N1CC[C@@H]2[C@H]1c1cc(Br)ccc1N[C@@H]2CO | 3
CO[C@@H](CN(C)Cc1cc(F)ccc1F)[C@H](C)CN(C(=O)Nc1ccc(C(F)(F)F)cc1)[C@H](C)CO | -9[25 µM]
CC(C)(C)[S@](=O)N1Cc2cc(C(=O)NCCc3ccncc3)nc(-c3cccc(-c4ccncc4)c3)c2[C@@H]1CCO | 11
O=C(C[C@H]1C[C@@H]2c3cc(NC(=O)c4cccnc4)ccc3O[C@@H]2[C@H](CO)O1)NC1CCCC1 | 6
N#CC1(NC(=O)COC(=O)c2cc([N+](=O)[O-])ccc2N2CCOCC2)CCCCC1 | -2
Fc1ccc(CN2[C@@H]3CN(CC(F)(F)F)C[C@H]2C3c2ccccc2)cc1 (some centres undefined) | 1
O=C(COC(=O)c1cc([N+](=O)[O-])ccc1N1CCOCC1)Nc1cc(F)ccc1F | -10
c1ccc2sc(-c3ccc4c(c3)OCO4)nc2c1 | 53*
CN1c2ccc(C#Cc3cccnc3)cc2[C@H]2[C@H](CCN2S(=O)(=O)c2ccc(F)cc2)[C@@H]1CO | -13[25 µM]
CSc1ncc(Cl)c(C(=O)Nc2nnc(SC)s2)n1 | -2
CCCN1[C@@H]2c3ccc(-c4cccc(F)c4)c(=O)n3C[C@H]1[C@H](CO)[C@H]2C(=O)N(C)C | -1[25 µM]
O=C(NC1Cc2ccccc2C1)[C@H]1N[C@H]2c3cccc(=O)n3C[C@H]2[C@@H]1CO | 1[25 µM]
O=C(CCC(=O)CCN1CCCCC1)CCN1CCCCC1 | 77*
N#C[C@H]1[C@H](c2ccccc2-c2cccc(F)c2)[C@@H](CO)N1C(=O)C1CC1 | -1[25 µM]
Cn1cnc([N+](=O)[O-])c1Sc1ccncn1 | 5
C[C@H](NC(=O)[C@H]1[C@H](CO)[C@H]2Cn3c(ccc(C4=CCCC4)c3=O)[C@@H]1N2C(=O)C1CC1)c1ccccc1 | 0[25 µM]
CO[C@H](CN(C)C(=O)C1CCOCC1)[C@H](C)CN(C(=O)Nc1ccc(C(F)(F)F)cc1)[C@H](C)CO | -3[25 µM]
Cc1ccc(CN2CC(C(=O)Nc3ncc(C)s3)CC2=O)cc1 (centres undefined) | 78*
CC(C)NC(=O)N(C)C[C@H]1Oc2ccccc2C(=O)N(C)C[C@H]1C | 2
CCn1c2ccccc2nc2cc3c(cc21)c(Cl)c(=O)c1ccccc13 | 90*
Cc1cc(=O)n(CC(=O)O)c2ccccc12 | 3
O=C(NCCN1CCCC1)[C@@H]1[C@@H](CO)[C@@H]2Cn3c(cccc3=O)[C@@H]2N1Cc1ccccn1 | 3[25 µM]
Cc1cc(C(=O)COC(=O)c2n[nH]c(=O)c3ccccc23)c(C)n1C(C)C | -36
SMILES | BL2 CD40 inh
OC(COc1ccc2ccccc2c1)CN1CCCC1 (centres undefined) | -36
C[C@H](CO)N1C[C@H](C)[C@@H](CN(C)Cc2ccc3c(c2)OCCO3)OCc2cn(nn2)CCCC1=O | 11
Cc1cc(C(=O)COc2ncnc3sccc23)c(C)n1C | -76
CC1(C)CC(NCc2ccncc2)CC(C)(C)N1 | 5
CCCNC(=O)N1[C@H](CO)[C@H](c2ccccc2)[C@H]1CNC(C)=O | 2
Cc1[nH]c2ccccc2c1C(c1ccccn1)N1CCC(C(N)=O)CC1 (centres undefined) | 62*
Cn1cccc1/C=N/NC(N)=S | 4
O=C(c1ccccc1F)N1C[C@@H]2[C@H](c3ccccc31)[C@H](CO)N2C(=O)c1ccc(F)cc1 | 2[25 µM]
C[C@H](CO)N1C[C@H](C)[C@@H](CN(C)C(=O)Nc2ccccc2)Oc2ccc(NS(C)(=O)=O)cc2CC1=O | -1[25 µM]
O=C1c2ccccc2S(=O)(=O)N1Cc1nc2ccccc2s1 | 70*
COc1ccc(C(=O)/C=C/C(=O)N(CC(=O)NCCC(C)C)Cc2cccs2)c(O)c1 | 90*
CCCNC(=O)[C@@H]1[C@@H](CO)[C@@H]2Cn3c(ccc(-c4cccc(F)c4)c3=O)[C@H]1N2C(=O)CC | -9[25 µM]
Cc1ccnc(NC(=O)c2cc3ccccc3o2)c1 | 88*
COCC(=O)N1[C@H](CO)[C@@H]2c3ccccc3N(C(=O)Nc3cc(F)ccc3F)C[C@@H]21 | -3[25 µM]
CN1C(=O)c2cc(NC(=O)c3ccc(C(F)(F)F)cc3)ccc2OC[C@H]2O[C@H](CC(=O)NCc3ccc4c(c3)OCO4)CC[C@@H]21 | 11[25 µM]
O=C(/C=C/c1ccccc1)CCN1CCOCC1 | -7
CN1C[C@@H]2[C@H](c3ccccc31)[C@@H](CO)N2C(=O)Nc1ccccc1Cl | 10[25 µM]
O=C1OC(OC(=O)c2cccnc2Nc2cccc(C(F)(F)F)c2)c2ccccc21 (centres undefined) | 85*[25 µM]
Cc1noc(C)c1S(=O)(=O)N(C)C[C@H]1OCc2ccccc2-c2ccccc2C(=O)N([C@@H](C)CO)C[C@@H]1C | -5[25 µM]
COc1ccccc1S(=O)(=O)N1CC[C@@H]2[C@@H](CO)Nc3ccc(Br)cc3[C@@H]21 | -10[25 µM]
COc1ccc(CNn2c(-c3cccc(C)c3)nc3ccccc3c2=O)cc1OC | -9
CC(=O)c1ccc(NC(=O)c2noc3c2CCC3)cc1 | 58*
c1cc2c(cc1C1CCCCC1)c1c3n2CCNC3CCC1 (centres undefined) | 11[25 µM]
C[C@@H]1CN([C@@H](C)CO)C(=O)c2cc(NC(=O)NC3CCCCC3)ccc2O[C@H]1CN(C)S(C)(=O)=O | 1[25 µM]
Cc1c(C(=O)OC2CCCC2C)[nH]c2c1C(=O)CCC2 (centres undefined) | -57
SMILES | BL2 CD40 inh
Cc1noc(C)c1NC(=O)N[C@H]1CC[C@@H](CCNC(=O)C2CCCCC2)O[C@H]1CO | -5
Cc1noc(C)c1S(=O)(=O)N(C)C[C@H]1OCc2ccccc2-c2c(n(C)c3ccccc23)C(=O)N([C@@H](C)CO)C[C@@H]1C | 32[25 µM]
COc1cccc(NC(=O)N2[C@@H]3CNC[C@H]2C3c2ccc(-c3cccc(C(=O)N(C)C)c3)cc2)c1 (some centres undefined) | -18
COc1ccc(NC(=O)CCc2c(C)nc3nc(C)nn3c2C)cc1 | 2
COc1ccc(OC(=O)N(C)C[C@@H]2OCc3ccccc3-c3ccccc3C(=O)N([C@H](C)CO)C[C@@H]2C)cc1 | -6
O=C(Nc1ccc2c(c1)OCCO2)c1cc2ccccc2o1 | 33
Oc1ccc(CN2CCC(Cc3ccccc3)CC2)c2cccnc12 | 25
C[C@H](CO)N1C[C@H](C)[C@H](CN(C)C(=O)NC2CCCCC2)Oc2ccc(N(C)C)cc2CC1=O | 2[25 µM]
CN(C)C(=O)c1ccc(-c2ccc([C@H]3[C@H](CO)N4CCCCN(CC5CC5)C[C@@H]34)cc2)cc1 | -5[25 µM]
OC(CNc1ccnc2cc(Cl)ccc12)CNC1CCCCC1 (centres undefined) | -8
